Laboratory results as given in PubChem BioAssay.
Active and inactive are the calls of the source. How the calls were made is not given here.

test: inhibition of Brca1/Bard1 split-luciferase complementation, confirmation, counter-screen for Mdm2/MdmX interaction inhibitor project, luminescence, single concentration (AID 504668); conditions: Brca1/Bard1 bimolecular luciferase complementation counterscreen, at 8 µM, active compounds read high

| Compound | inhibition |
| --- | --- |
| CCOc1ccc(N=Nc2ccc(O)c3ncccc23)cc1 | 23.3% (active) |
| O=c1c2ccccc2nc(COc2ccccc2)n1/N=C/c1ccc(O)cc1O | 31% (active) |
| Cc1sc2ncnc(N3CCC(C(=O)N(C)CC(=O)Nc4ccc(Cl)c(C(F)(F)F)c4)CC3)c2c1C | 29% (active) |
| COc1ccc(/C=C2\CCC/C(=C\C=N\N(C)C)C2=O)cc1 | 29.2% (active) |
| Cn1c(C(=O)NCc2ccccc2)cc2oc3ccccc3c21 | 32.1% (active) |
| C(=N\Nc1nc(-c2ccccn2)nc2ccccc12)/c1ccccc1 | 26.1% (active) |
| O=C(Nc1cccc(Cl)c1)Nc1nnc(CSCCOc2ccc(Cl)cc2)s1 | 23% (active) |
| O=C(COc1ccc([N+](=O)[O-])cc1)Nc1nc(-c2ccccn2)cs1 | 35.6% (active) |
| COC(=O)c1cccc(C23CC4(C2)[C@H](CN(Cc2ccc(C(F)(F)F)cc2)[C@@H]4c2ccccc2)C3c2ccc(C(F)(F)F)cc2)c1 (stereo not given in full) | 23.6% (active) |
| CCCNC(=O)c1ccc2c(=O)c(O)c(-c3cccc(Br)c3)[nH]c2c1 | 31.4% (active) |
| N=c1c(S(=O)(=O)c2ccc(Cl)cc2)cc2c(=O)n3ccccc3nc2n1CCc1ccccc1 | 24.9% (active) |
| COc1ccc(O)c(/C=N/NC(=O)c2ccc(CSc3nc(C)cc(C)n3)cc2)c1 | 30.7% (active) |
| C#CCOCCOCCOCCNc1nc(N2CCN(C(=O)CCCCCCCCCCNC(=O)Cn3cc(C[C@@H](C)O)nn3)CC2)nc(N2CCN(C(=O)CCCCCCCCCCNC(=O)[C@@H]([C@H](C)CC)n3cc(CCCCCN)nn3)CC2)n1 | 27.2% (active) |
| CCCSc1nnc(NC(=O)Nc2ccc(F)cc2)s1 | 28.5% (active) |
| CCN1C(=O)C2(Nc3ccccc3-c3nc4ccccc4n32)c2cc(OC)ccc21 (stereo not given) | 23.7% (active) |
| COc1ccc(-n2nc(C(=O)c3cccs3)cc(-c3nc4ccccc4[nH]3)c2=N)cc1 | 30.8% (active) |
| O=C(NNC(=O)c1ccccc1OCc1ccccc1)c1ccccc1O | 34.8% (active) |
| O=C(Nc1ccncc1NC(=O)c1cccc([N+](=O)[O-])c1)c1cccc([N+](=O)[O-])c1 | 31% (active) |
| Cc1nc(SCC(=O)Nc2ccc(S(=O)(=O)N3CCOCC3)cc2)c2c(C)c(C)sc2n1 | 28.6% (active) |
| COc1cccc(-c2sc3ccc(OC)cc3c2-c2ccc(OCCN3CCCC3)cc2)c1 | 27.8% (active) |
| CC(=O)NC(c1ccc(C)cc1)c1cc([N+](=O)[O-])c2cccnc2c1O (stereo not given) | 25% (active) |
| O=C(CCl)N1CCN2C(=O)c3ccccc3C12c1ccc(Cl)cc1 (stereo not given) | 28.5% (active) |
| N=c1c(C(=O)NC2CCCCC2)cc2c(=O)n3ccccc3nc2n1Cc1ccco1 | 33.2% (active) |
| Cc1nn2c(NCc3ccccn3)cc(C(C)C)nc2c1-c1ccccc1 | 28.7% (active) |
| CCN1CCN(CCNC(=O)c2ccc(/C=C3/Sc4ccccc4N(Cc4cccc(C)c4)C3=O)cc2)CC1 | 27.6% (active) |
